Compound activity (PubChem)
TDP1 cell noCPT: qHTS for Inhibitors of human tyrosyl-DNA phosphodiesterase 1 (TDP1): qHTS in cells in absence of CPT | DT40 Tdp1-/- hTDP1 cells, no CPT, ATP luminescence, 48 h | Potency, µM (series often up to 46.2 µM), for inactives: at the top dose activity change, negative = growth inhibition, most hits filed as inhibitors | 420,000 compounds, 15% hits; note: potency is the fitted concentration of half-maximal effect; nearly all actives have a fitted effect of over 55% in size
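Cells were dispensed at 400 per well, compounds added by pin tool, plates incubated ≥48 hr at 37 °C, then CellTiter-Glo added for 30 min at room temperature before luminescence reading. Line: DT40 Tdp1-/- complemented with hTDP1; camptothecin omitted.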
IL1B secr inh: inflammasome signaling inhibition, IL-1 beta readout; activity change, % at 57.5 µM; AID 743279; THP-1 LPS/ATP IL-1B secretion, AlphaLISA, 16 h; hits give low values; 360,000 compounds, 4.7% hits; in the data active = activity change below about -50%; inconclusive = mostly about -30% to -49%
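THP-1 cells pretreated 1 hr with compounds (up to 57.5 uM final), then stimulated with LPS (250 ng/mL final) plus ATP (1.25 mM final); secreted IL-1B measured by AlphaLISA after 16 hr, decreased signal indicating inhibition.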
12-LOX inh: blocks human arachidonate 12S-lipoxygenase | Potency, µM (top dose mostly 108 µM), for inactives: at the top dose activity change, negative = inhibition, hits mostly inhibitors | AID 1671190 | P18054 | 580,000 compounds, 1.1% hits | purified 12hLO, xylenol orange hydroperoxide absorbance; note: potency is the fitted concentration of half-maximal effect
Target sequence (P18054 whole entry, looked up): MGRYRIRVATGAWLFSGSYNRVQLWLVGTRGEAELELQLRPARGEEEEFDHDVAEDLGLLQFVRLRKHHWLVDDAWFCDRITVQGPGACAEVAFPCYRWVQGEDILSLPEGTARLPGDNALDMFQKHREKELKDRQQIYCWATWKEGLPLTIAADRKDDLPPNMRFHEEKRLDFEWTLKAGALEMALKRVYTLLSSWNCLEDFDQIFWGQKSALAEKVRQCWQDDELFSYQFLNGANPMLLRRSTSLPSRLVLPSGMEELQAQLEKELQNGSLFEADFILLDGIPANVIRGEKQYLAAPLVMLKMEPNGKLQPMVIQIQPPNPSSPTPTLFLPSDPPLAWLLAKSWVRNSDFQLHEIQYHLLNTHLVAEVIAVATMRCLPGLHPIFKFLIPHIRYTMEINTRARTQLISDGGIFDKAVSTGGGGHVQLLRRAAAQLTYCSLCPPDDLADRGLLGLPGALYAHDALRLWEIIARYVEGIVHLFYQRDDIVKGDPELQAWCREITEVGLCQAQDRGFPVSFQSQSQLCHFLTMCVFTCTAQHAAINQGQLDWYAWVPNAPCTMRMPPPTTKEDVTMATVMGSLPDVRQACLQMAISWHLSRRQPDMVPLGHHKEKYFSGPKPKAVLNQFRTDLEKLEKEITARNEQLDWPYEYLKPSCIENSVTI
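Hydroperoxide product was detected by ferrous iron/xylenol orange as the 573 to 405 nm absorbance ratio. Arachidonic acid at 40 uM (final) was turned over for 30 min at room temperature by 150 nM human 12hLO, pH 7.0 Hepes buffer, after 15 min compound preincubation.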
HT1080NT lethal: kills 2HG-producing HT-1080-NT fibrosarcoma cells; HT-1080-NT fibrosarcoma viability, CellTiter-Glo ATP luminescence, 48 h; Potency, µM (top dose mostly 46.1 µM), inactives show at the highest dose activity, negative = less viability, actives largely listed as cytotoxic; 360,000 compounds, 1.6% hits;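 note: NT is the 2HG producing partner of a matched IDH1 knockdown line; potency is the fitted concentration of half-maximal effect; 0% = DMSO-treated cells and -100% = media-only wells without cells; nearly all actives have a fitted effect of over 55% in size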
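Viability of the 2HG-overproducing fibrosarcoma line after 48 hours of compound exposure at 37 degrees C was determined by luminescence with CellTiter-Glo, and concentration-effect curves were then fitted and categorized.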
TDP1 cell CPT: DT40-hTDP1 cell growth loss with CPT | chicken DT40 Tdp1-/-;hTDP1 cells + 20 nM CPT, ATP luminescence, 48 h | 420,000 compounds, 12% hits | Potency, µM (series often up to 46.2 µM), without a hit: at the highest dose activity change, negative = growth inhibition, most hits filed as inhibitors | AID 686979; note: potency is the fitted concentration of half-maximal effect; nearly all actives have a fitted effect of over 55% in size
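Cell growth measured by CellTiter-Glo luminescence after a minimum 48 h, 37 C compound exposure with 20 nM CPT in Tdp1-knockout DT40 cells stably expressing hTDP1, seeded 400/well; qHTS titration format.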
HT1080 IDH1KD tx: toxicity to HT-1080 IDH1 knockdown cells (counter line); AID 686971; Potency, µM (highest dose often 46.1 µM), inactives show top-dose activity, negative = toxicity, most hits filed as cytotoxic; 360,000 compounds, 2% hits; HT-1080 IDH1 knockdown viability, ATP luminescence, 48 h;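 note: potency is the fitted concentration of half-maximal effect; 0% = DMSO wells and -100% = cell-free medium wells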
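HT-1080-IDH1KD cells (IDH1 knocked down), 750/well in RPMI with 5% FBS, treated with compound 48 h at 37 degrees C. Viability by CellTiter-Glo luminescence, normalised to DMSO and no-cell wells; concentration-response curves classed.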
An asterisk follows results filed as active; ! = not confirmed by another sample; [ ] = another dose, or the depositor's remark. Only a selection was taken, and hits are over-represented in it overall. Unless noted, calls come from the whole dose curve; as a rule, active = well fitted curve in the direction sought with a large enough effect; inconclusive = small, poorly fitted or top-dose-only effect, or another doubt; inactive = no such curve, though single readings can be large; an effect the other way counts as inactive or inconclusive. Unless noted, % is set by controls: 0 for no effect and ±100 for the full control effect.

What do the screens show for `O=C(Nc1ccccc1)N1CCC2(CC1)SCC(=O)N2c1ccccc1`?
12-LOX inh: 31.1%

How did O=C(Nc1ccc2c(c1)OCCO2)C(C1CC1)N1CCN(C/C=C/c2ccccc2)CC1 (stereo not drawn) do in these assays?
TDP1 cell noCPT: inconclusive; IL1B secr inh: -13.6; 12-LOX inh: -15.4%; HT1080NT lethal: -0.1%; TDP1 cell CPT: inconclusive; HT1080 IDH1KD tx: -0.7%

Results for C(=N\Nc1nc2ccccc2[nH]1)/C1CCCCC1 ?
TDP1 cell noCPT: inconclusive; IL1B secr inh: 38.0; 12-LOX inh: 34.3%; HT1080NT lethal: inconclusive; TDP1 cell CPT: 18.4µM*; HT1080 IDH1KD tx: inconclusive

What do the screens show for `O=c1oc2ccccc2n1CCN1CCN(c2ccccc2F)CC1`?
12-LOX inh: 35.3%

What do the screens show for `CN(C)CCNS(=O)(=O)c1ccc(N2CCN(c3ccc(F)cc3)CC2)c([N+](=O)[O-])c1`?
TDP1 cell noCPT: 13µM*; IL1B secr inh: -73.5*; 12-LOX inh: -12.8%; HT1080NT lethal: inconclusive; TDP1 cell CPT: 13µM*; HT1080 IDH1KD tx: 18.4µM*

How did CCCN(CCC)CCNC(=O)c1cc2c(=O)n(CC)c3ccccc3c2s1 do in these assays?
TDP1 cell noCPT: inconclusive; IL1B secr inh: -8.1; 12-LOX inh: -6.6%; HT1080NT lethal: -1.4%; TDP1 cell CPT: -22.4%; HT1080 IDH1KD tx: 1.4%

How did COc1cccc(NC(=O)CN(C)C(=O)c2cccc(S(=O)(=O)N3CCN(c4ccc(F)cc4)CC3)c2)c1 do in these assays?
TDP1 cell noCPT: 16.4µM*; IL1B secr inh: 10.2; 12-LOX inh: 10.6%; HT1080NT lethal: -16.1%; TDP1 cell CPT: 16.4µM*; HT1080 IDH1KD tx: -10.5%

What do the screens show for `CCOC(=O)C1CCCN(C(=O)c2cc(Nc3ccc(OC)cc3)nc3ccccc23)C1` (stereo not drawn)?
TDP1 cell noCPT: 14.6µM*; IL1B secr inh: -0.7; 12-LOX inh: -0.6%; HT1080NT lethal: -0.1%; TDP1 cell CPT: 20.6µM*; HT1080 IDH1KD tx: -8.5%

Results for NC1CCCN(Cc2cccs2)C1 (stereo not drawn) ?
12-LOX inh: -5.9%

What do the screens show for `CCOC(=O)[C@]12CCC=C1N(Cc1ccc3c(c1)OCO3)C(=O)[C@H](CC(=O)NCC13CC4CC(CC(C4)C1)C3)C2`?
TDP1 cell noCPT: 23.1µM*; IL1B secr inh: inconclusive; 12-LOX inh: -6.8%; HT1080NT lethal: inconclusive; TDP1 cell CPT: inconclusive; HT1080 IDH1KD tx: inconclusive

Results for COc1cc(OC)cc(C(=O)N2CCCN(c3cc(-c4ccc(Br)cc4)[nH]n3)CC2)c1 ?
12-LOX inh: 10.0%

Results for O=C(c1cc(-c2ccco2)nc2ccccc12)N1CCCC(C(F)(F)F)C1 (stereo not drawn) ?
TDP1 cell noCPT: 5.2%; IL1B secr inh: -3.6; 12-LOX inh: 1.9%; HT1080NT lethal: -0.8%; TDP1 cell CPT: inconclusive; HT1080 IDH1KD tx: 6.0%

What do the screens show for `CN1CCN(C(=O)Cn2ccc3c(Br)cccc32)CC1`?
12-LOX inh: -4.5%

What do the screens show for `COc1ccc(-c2cn3c(C)c(C(=O)N4CCc5ccccc5C4)sc3n2)cc1`?
TDP1 cell noCPT: 20.6µM*; IL1B secr inh: 53.8; HT1080NT lethal: -21.4%; TDP1 cell CPT: 18.4µM*; HT1080 IDH1KD tx: inconclusive

What do the screens show for `CCCC(=O)N1CC2(CCCN2CC2CC2)Cc2ccccc21` (stereo not drawn)?
12-LOX inh: 5.3%[6.33 µM]

What do the screens show for `CC(=O)c1cccc(NC(=O)C2(C)Cc3c(-c4ccccc4)ccnc3O2)c1` (stereo not drawn)?
TDP1 cell noCPT: 23.1µM*; IL1B secr inh: -9.1; 12-LOX inh: 6.0%; HT1080NT lethal: -0.9%; TDP1 cell CPT: 23.1µM*; HT1080 IDH1KD tx: -25.2%

How did Cc1nn(C(C)C(=O)N2CCCCC2)c(=O)c2c1sc1ccccc12 (stereo not drawn) do in these assays?
TDP1 cell noCPT: 20.6µM*; IL1B secr inh: 7.1; 12-LOX inh: 45.6%; HT1080NT lethal: 9.8%; TDP1 cell CPT: inconclusive; HT1080 IDH1KD tx: -0.2%

How did COc1ccc(C(=O)Nc2cc(C)nn2-c2nc(C)cc(C)n2)cc1 do in these assays?
12-LOX inh: -9.4%

Results for CN(C)S(=O)(=O)NCC(=O)N1CCCCCNC(=O)CC1c1ccccc1 (stereo not drawn) ?
12-LOX inh: 17.0%

How did Cc1cccc(Cn2cc(S(=O)(=O)c3ccccc3)c(=O)c3cc(F)c(N4CCOCC4)cc32)c1 do in these assays?
TDP1 cell noCPT: 23.1µM*; 12-LOX inh: 3.0%; TDP1 cell CPT: 25.9µM*

Results for S=C(NCc1ccccc1)Nc1ccncc1 ?
TDP1 cell noCPT: inconclusive; IL1B secr inh: 37.8; 12-LOX inh: -36.2%; HT1080NT lethal: -9.3%; TDP1 cell CPT: 10.3µM*; HT1080 IDH1KD tx: -15.2%

Results for Cc1cc(C)cc(NC(=O)CSc2ccc(-c3cccs3)nn2)c1 ?
TDP1 cell noCPT: 20.6µM*!; IL1B secr inh: -72.1*; 12-LOX inh: -15.9%; HT1080NT lethal: -18.8%; TDP1 cell CPT: inconclusive; HT1080 IDH1KD tx: -27.5%

Results for CN1CCN([C@H]2CCN(Cc3cccs3)C[C@H]2CCC(=O)O)CC1 ?
12-LOX inh: 32.4%

Results for O=C(N/N=C/c1cccnc1)c1cccc(Cl)c1 ?
TDP1 cell noCPT: -12.2%; IL1B secr inh: 0.7; 12-LOX inh: -1.2%; HT1080NT lethal: 15.2%; TDP1 cell CPT: 8.1%; HT1080 IDH1KD tx: 21.5%

How did N#CC1=C(N)NC(SCC(=O)O)=C(C#N)C12CCCC2 do in these assays?
TDP1 cell noCPT: 1.4%; IL1B secr inh: -4.1; 12-LOX inh: inconclusive; HT1080NT lethal: 10.4%; TDP1 cell CPT: -16.7%; HT1080 IDH1KD tx: 17.6%

What do the screens show for `COc1ccc(Cn2c(SCC(=O)Nc3ccc(OC)cc3)nc3ccccc32)cc1`?
TDP1 cell noCPT: inconclusive; 12-LOX inh: -15.1%; TDP1 cell CPT: 25.9µM*
